Reference: PubChem BioAssay (EPA / NIEHS)
Values joined by “and” are separate entries in the source; they are usually repeats but may differ in a detail not shown here. Equal entries are not always repeated. Where a structure was tested more than once in an assay, its records may differ in their call. Active and inactive are the calls of the source. The calls were made as follows: active = hit-call score of the fitted dose curve at least 0.9, where 1 is the maximum; inactive = score below 0.9.

Tests used:
[1] = read-out: Collagen I, COL1A1 (gene 1277); assay: BSK_MyoF_CollagenI: BioMAP Diversity Plus: MyoF Assay for Collagen I Biomarker Activity (AID 2284238); conditions: primary human lung fibroblasts
In short: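 Multiplexed primary human lung fibroblast system; Collagen I measured by ELISA at 24 h post-dose. Increases are referenced to DMSO.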

[2] = read-out: Collagen III, COL3A1 (gene 1281); assay: BSK_MyoF_CollagenIII: BioMAP Diversity Plus: MyoF Assay for Collagen III Biomarker Activity (AID 2284239); conditions: primary human lung fibroblasts
In short: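 Compounds are added to primary human lung fibroblasts and left for 24 hours. Collagen III is then quantified by ELISA. Analysis takes DMSO as baseline and fits increases in signal.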

[3] = read-out: Interleukin 17F (IL17F), IL17F (gene 112744); assay: BSK_BT_xIL17F: BioMAP Diversity Plus: BT Assay for Interleukin 17F (IL17F) Biomarker Activity (AID 2284243); conditions: primary human B cells with PBMC
In short: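 Measures secreted IL-17F from a human B cell plus PBMC co-culture at 24 h post-dose by Luminex xMAP, with DMSO defining baseline activity.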

[4] = read-out: Actin alpha 1 (ACTA1), ACTA1 (gene 58); assay: BSK_MyoF_ACTA1: BioMAP Diversity Plus: MyoF Assay for Actin alpha 1 (ACTA1) Biomarker Activity (AID 2284244); conditions: primary human lung fibroblasts
In short: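 Lung fibroblasts, human primary, 24 h compound exposure → a-SMA ELISA. Positive-direction fit vs DMSO control.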

[5] = read-out: Interleukin 2 (IL2), IL2 (gene 3558); assay: BSK_BT_xIL2: BioMAP Diversity Plus: BT Assay for Interleukin 2 (IL2) Biomarker Activity (AID 2284245); conditions: primary human B cells with PBMC
In short: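 B cell + PBMC co-culture (human primary), compound added, 24 h incubation; secreted IL-2 measured multiplexed on Luminex xMAP; gain-of-signal fit vs DMSO.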

[6] = read-out: Basic fibroblast growth factor (bFGF), FGF2 (gene 2247); assay: BSK_MyoF_bFGF: BioMAP Diversity Plus: MyoF Assay for Basic fibroblast growth factor (bFGF) Biomarker Activity (AID 2284246); conditions: primary human lung fibroblasts
In short: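 ELISA-measured bFGF level serves as the read-out, taken 24 h after chemical dosing of human lung fibroblasts. Values represent signal gain over the DMSO negative control.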

[7] = read-out: Collagen IV, COL4A1 (gene 1282); assay: BSK_MyoF_CollagenIV: BioMAP Diversity Plus: MyoF Assay for Collagen IV Biomarker Activity (AID 2284247); conditions: primary human lung fibroblasts
In short: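 Steps: dose human lung fibroblasts; culture 24 h; quantify Collagen IV by ELISA; fit increase versus DMSO control. Parallel SRB total-protein staining (0.1% SRB after 10% TCA fixation, 560 nm) tracks overt cytotoxicity.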

[8] = read-out: Monokine induced gamma interferon (MIG), CXCL9 (gene 4283); assay: BSK_KF3CT_MIG: BioMAP Diversity Plus: KF3CT Assay for Monokine induced gamma interferon (MIG) Biomarker Activity (AID 2284248); conditions: primary human keratinocytes with fibroblasts
In short: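 The assay uses a co-culture of human keratinocytes and foreskin fibroblasts. Measurement occurs 24 hours after dosing, with MIG detected by ELISA and the DMSO control as baseline.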

[9] = read-out: Vascular cell adhesion molecule 1 (VCAM1), VCAM1 (gene 7412); assay: BSK_BF4T_VCAM1: BioMAP Diversity Plus: BF4T Assay for Vascular cell adhesion molecule 1 (VCAM1) Biomarker Activity (AID 2284249); conditions: primary human bronchial epithelial cells with fibroblasts
In short: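 Human bronchial epithelial cell and dermal fibroblast co-culture exposed 24 h. VCAM-1 measured by ELISA; parallel SRB total-protein staining for cytotoxicity. Fitted in positive direction relative to DMSO.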

[10] = read-out: Collagen I, COL1A1 (gene 1277); assay: BSK_hDFCGF_CollagenI: BioMAP Diversity Plus: hDFCGF Assay for Collagen I Biomarker Activity (AID 2284250); conditions: primary human foreskin fibroblasts
In short: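 Human skin primary fibroblasts dosed with test chemical, harvested at 24 h, Collagen I quantified by ELISA; parallel SRB staining (0.1% SRB after 10% TCA fixation, 560 nm) tracked cytotoxicity.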

[11] = read-out: Interferon-inducible T-cell alpha chemoattractant (ITAC), CXCL11 (gene 6373); assay: BSK_hDFCGF_ITAC: BioMAP Diversity Plus: hDFCGF Assay for Interferon-inducible T-cell alpha chemoattractant (ITAC) Biomarker Activity (AID 2284251); conditions: primary human foreskin fibroblasts
In short: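 ELISA readout of I-TAC after 24 h chemical exposure; human dermal foreskin fibroblast primary cells. Positive-direction fitting vs DMSO baseline. Parallel SRB total-protein staining (0.1% SRB after 10% TCA fixation, 560 nm) flags cytotoxicity.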

[12] = read-out: Plasminogen activator inhibitor-1 (PAI1), SERPINE1 (gene 5054); assay: BSK_KF3CT_PAI1: BioMAP Diversity Plus: KF3CT Assay for Plasminogen activator inhibitor-1 (PAI1) Biomarker Activity (AID 2284252); conditions: primary human keratinocytes with fibroblasts
In short: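 ELISA read-out of PAI-1 taken 24 h after chemical treatment of a human skin primary co-culture of keratinocytes and foreskin fibroblasts. Increases over DMSO-treated wells defined activity.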

[13] = read-out: Interleukin-8 (IL8), CXCL8 (gene 3576); assay: BSK_KF3CT_IL8: BioMAP Diversity Plus: KF3CT Assay for Interleukin-8 (IL8) Biomarker Activity (AID 2284254); conditions: primary human keratinocytes with fibroblasts
In short: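 ELISA detection of IL-8 from a human skin co-culture, keratinocytes with foreskin fibroblasts, at 24 h following chemical exposure, with gain of signal scored against DMSO controls.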

[14] = read-out: Macrophage Inflammatory Protein-1 Alpha (MIP1a), CCL3 (gene 6348); assay: BSK_IMphg_MIP1a: BioMAP Diversity Plus: IMphg Assay for Macrophage Inflammatory Protein-1 Alpha (MIP1a) Biomarker Activity (AID 2284255); conditions: primary human endothelial cells with macrophages
In short: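 Co-culture of human venular endothelial cells and macrophages exposed to compounds for 24 h; MIP-1a measured by ELISA relative to DMSO. Cytotoxicity assessed in parallel cultures by sulforhodamine B total-protein staining at 560 nm.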

[15] = read-out: Plasminogen activator inhibitor-1 (PAI1), SERPINE1 (gene 5054); assay: BSK_MyoF_PAI1: BioMAP Diversity Plus: MyoF Assay for Plasminogen activator inhibitor-1 (PAI1) Biomarker Activity (AID 2284256); conditions: primary human lung fibroblasts
In short: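 Activity reflects increased PAI-1, determined by ELISA and compared with DMSO, in human lung fibroblasts treated for 24 h.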

CD69, CD69 (gene 969) = assay: BSK_IMphg_CD69: BioMAP Diversity Plus: IMphg Assay for CD69 Biomarker Activity (AID 2284257); conditions: primary human endothelial cells with macrophages
In short: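 Human venular endothelial cells co-cultured with macrophages; CD69 quantified by ELISA 24 h after compound addition. Activity fitted in the positive direction relative to DMSO baseline; cytotoxicity tracked in parallel cultures via SRB total-protein staining.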

[16] = read-out: Eotaxin 3, CCL26 (gene 10344); assay: BSK_BF4T_Eotaxin3: BioMAP Diversity Plus: BF4T Assay for Eotaxin 3 Biomarker Activity (AID 2284258); conditions: primary human bronchial epithelial cells with fibroblasts
In short: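 Co-culture of human bronchial epithelial cells and dermal fibroblasts, exposed to chemicals for 24 h versus DMSO. Eotaxin-3 quantified by ELISA; cytotoxicity checked in parallel cultures by sulforhodamine B total-protein staining.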

[17] = read-out: Monocyte Chemoattractant Protein-1 (MCP1), CCL2 (gene 6347); assay: BSK_BF4T_MCP1: BioMAP Diversity Plus: BF4T Assay for Monocyte Chemoattractant Protein-1 (MCP1) Biomarker Activity (AID 2284259); conditions: primary human bronchial epithelial cells with fibroblasts
In short: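 Co-culture of bronchial epithelial cells and dermal fibroblasts dosed with chemical; MCP-1 measured by ELISA 24 h later. Activity fitted in positive direction versus DMSO; cytotoxicity checked by SRB staining in parallel cultures.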

Measured: AC50

OCC(F)(F)C(F)(F)C(F)(F)C(F)(F)C(F)(F)C(F)(F)CO
inactive: all assays above

OCC(O)CC(F)(F)C(F)(F)C(F)(F)C(F)(F)C(F)(F)C(F)(F)C(F)(F)C(F)(F)F (stereo not drawn)
inactive: all assays above

Nc1cc([N+](=O)[O-])cc(Cl)c1O
inactive: [1] | [2] | [3] | [4] | [5] | [6] | [7] | [15]

NC(=O)C(F)(F)C(F)(F)C(F)(F)F
inactive: all assays above

Cc1cc(C)c(O)c(C(C)(C)C)c1
active: [1] 30.6 µM | [2] 30.5 µM | [4] 29.8 µM | [6] 36.8 µM | [7] 32.4 µM | [15] 36.4 µM
inactive: [3] | [5]

O=C=NCc1cccc(CN=C=O)c1
inactive: [1] | [2] | [3] | [4] | [5] | [6] | [7] | [15]

Cc1ccc(O)c(-n2nc3ccccc3n2)c1
inactive: [1] | [2] | [3] | [4] | [5] | [6] | [7] | [15]

NS(=O)(=O)C(F)(F)C(F)(F)C(F)(F)C(F)(F)C(F)(F)C(F)(F)F
inactive: [1] | [2] | [3] | [4] | [5] | [6] | [8] | [10] | [12] | [13] | [14] | [15] | [16] | [17]
active: [7] 25.5 µM and 20.4 µM | [9] 19.8 µM and 21.1 µM | [11] 43.1 µM and 39.1 µM | CD69, CD69 (gene 969) 21.7 µM and 30 µM | [17] 7.99 µM

CCOC(C=C(C)CCC=C(C)C)OCC
active: [1] 30 µM | [2] 20 µM | [4] 7.77 µM | [6] 30.7 µM | [15] 20 µM
inactive: [3] | [5] | [7]
